Activity calls are given as the source filed them.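 Rule for the calls: active = normalized viability below 100% at a tested concentration; inactive = the rest.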
Experiment: ovarian cancer cell viability with rucaparib, profiling panel, oncology-focused library, rucaparib conditional (AID 1508598)
Conditions: patient-derived ovarian cancer cells, CellTiter-Glo viability, 144 h, stronger effect = lower value
[1] = at 5 µM, OCI-P5x cells, with rucaparib 20 µM, 100% = cells with rucaparib alone
[2] = at 5 µM, OCI-P5x cells, without rucaparib
[3] = at 0.000305 µM, OCI-C5x cells, with rucaparib 10 µM, 100% = cells with rucaparib alone
[4] = at 0.000305 µM, OCI-C5x cells, without rucaparib
[5] = at 0.000305 µM, OCI-P5x cells, with rucaparib 20 µM, 100% = cells with rucaparib alone
[6] = at 0.000305 µM, OCI-P5x cells, without rucaparib
[7] = at 0.00122 µM, OCI-C5x cells, with rucaparib 10 µM, 100% = cells with rucaparib alone
[8] = at 0.00122 µM, OCI-C5x cells, without rucaparib
[9] = at 0.00122 µM, OCI-P5x cells, with rucaparib 20 µM, 100% = cells with rucaparib alone
[10] = at 0.00122 µM, OCI-P5x cells, without rucaparib
[11] = at 0.00488 µM, OCI-C5x cells, with rucaparib 10 µM, 100% = cells with rucaparib alone
[12] = at 0.00488 µM, OCI-C5x cells, without rucaparib
[13] = at 0.00488 µM, OCI-P5x cells, with rucaparib 20 µM, 100% = cells with rucaparib alone
[14] = at 0.00488 µM, OCI-P5x cells, without rucaparib
[15] = at 0.0195 µM, OCI-C5x cells, with rucaparib 10 µM, 100% = cells with rucaparib alone
[16] = at 0.0195 µM, OCI-C5x cells, without rucaparib
[17] = at 0.0195 µM, OCI-P5x cells, with rucaparib 20 µM, 100% = cells with rucaparib alone
[18] = at 0.0195 µM, OCI-P5x cells, without rucaparib
[19] = at 0.0781 µM, OCI-C5x cells, with rucaparib 10 µM, 100% = cells with rucaparib alone
[20] = at 0.0781 µM, OCI-C5x cells, without rucaparib
[21] = at 0.0781 µM, OCI-P5x cells, with rucaparib 20 µM, 100% = cells with rucaparib alone
[22] = at 0.0781 µM, OCI-P5x cells, without rucaparib
[23] = at 0.313 µM, OCI-C5x cells, with rucaparib 10 µM, 100% = cells with rucaparib alone
[24] = at 0.313 µM, OCI-C5x cells, without rucaparib
[25] = at 0.313 µM, OCI-P5x cells, with rucaparib 20 µM, 100% = cells with rucaparib alone
[26] = at 0.313 µM, OCI-P5x cells, without rucaparib
[27] = at 1.25 µM, OCI-C5x cells, with rucaparib 10 µM, 100% = cells with rucaparib alone
[28] = at 1.25 µM, OCI-C5x cells, without rucaparib
[29] = at 1.25 µM, OCI-P5x cells, with rucaparib 20 µM, 100% = cells with rucaparib alone
[30] = at 1.25 µM, OCI-P5x cells, without rucaparib
[31] = at 5 µM, OCI-C5x cells, with rucaparib 10 µM, 100% = cells with rucaparib alone
[32] = at 5 µM, OCI-C5x cells, without rucaparib

Measured: viability

Nc1ncn([C@@H]2O[C@H](CO)[C@@H](O)[C@@H]2O)c(=O)n1
active: [1] 97.7% | [2] 99.1%

COc1cccc(-c2cc(F)ccc2[C@H]2Cc3nc(N)nc(C)c3C(=O)N2)n1
active: [13] 53.5% | [14] 34.2% | [15] 93.9% | [16] 41.2% | [17] 16.9% | [18] 8.17% | [19] 23.6% | [20] 13.1% | [21] 10.3% | [22] 7.46% | [23] 11.3% | [24] 8.63% | [25] 6.73% | [26] 5.16% | [27] 10.2% | [28] 7.01% | [29] 5.14% | [30] 4.54% | [31] 9.37% | [32] 7.01% | [1] 4.5% | [2] 3.25%
inactive: [3] 108% | [4] 122% | [5] 108% | [6] 113% | [7] 117% | [8] 135% | [9] 101% | [10] 112% | [11] 134% | [12] 141%

CO[C@H]1C[C@@H]2CC[C@@H](C)[C@@](O)(O2)C(=O)C(=O)N2CCCC[C@H]2C(=O)O[C@H]([C@H](C)C[C@@H]2CC[C@@H](O)[C@H](OC)C2)CC(=O)[C@H](C)/C=C(\C)[C@@H](O)[C@H](OC)C(=O)[C@H](C)C[C@H](C)/C=C/C=C/C=C/1C
active: [5] 87.8% | [6] 75.2% | [7] 99.6% | [9] 91.5% | [10] 64.8% | [11] 94.9% | [12] 95.5% | [13] 83.5% | [14] 62.3% | [16] 95.6% | [17] 87.8% | [18] 62.5% | [20] 89.7% | [21] 92.1% | [22] 60% | [24] 97.8% | [25] 94.8% | [26] 63.9% | [28] 99.2% | [29] 93.7% | [30] 61.2% | [1] 65% | [2] 61%
inactive: [3] 117% | [4] 111% | [8] 102% | [15] 101% | [19] 103% | [23] 107% | [27] 105% | [31] 118% | [32] 107%

CC(=O)O[C@]12CO[C@@H]1C[C@H](O)[C@]1(C)C(=O)[C@H](O)C3=C(C)[C@H](OC(=O)[C@H](O)[C@@H](NC(=O)OC(C)(C)C)c4ccccc4)C[C@](O)([C@H](OC(=O)c4ccccc4)C21)C3(C)C (stereo partly specified)
inactive: [3] 118% | [4] 115% | [5] 120% | [6] 106%
active: [7] 86.4% | [8] 76% | [9] 93% | [10] 33.3% | [11] 37.6% | [12] 32.6% | [13] 70.1% | [14] 19.5% | [15] 41.9% | [16] 35.3% | [17] 56.6% | [18] 16.8% | [19] 38.2% | [20] 33.7% | [21] 61.2% | [22] 19.8% | [23] 41.5% | [24] 37.8% | [25] 55.6% | [26] 18.6% | [27] 47.4% | [28] 41.3% | [29] 55.9% | [30] 20.7% | [31] 37.7% | [32] 56.7% | [1] 34.2% | [2] 16.1%

CCC(C)(C)C(=O)O[C@@H]1C[C@@H](C)C=C2C=C[C@H](C)[C@@H](CC[C@@H]3C[C@@H](O)CC(=O)O3)[C@H]21
active: [13] 96.9% | [15] 95.4% | [17] 94.2% | [19] 76.6% | [20] 70.9% | [21] 72.4% | [22] 66.6% | [23] 36% | [24] 32% | [25] 13.1% | [26] 14.5% | [27] 24.2% | [28] 27.2% | [29] 7.81% | [30] 7.43% | [31] 8.07% | [32] 7.81% | [1] 5.14% | [2] 3.59%
inactive: [3] 109% | [4] 119% | [5] 102% | [6] 113% | [7] 108% | [8] 113% | [9] 110% | [10] 115% | [11] 112% | [12] 110% | [14] 110% | [16] 112% | [18] 101%

C=CCNC1=C2C[C@@H](C)C[C@H](OC)[C@H](O)[C@@H](C)/C=C(\C)[C@H](OC(N)=O)[C@@H](OC)/C=C\C=C(\C)C(=O)NC(=CC1=O)C2=O
active: [21] 41.9% | [22] 35.9% | [24] 56.1% | [25] 12.5% | [26] 8.71% | [27] 28.6% | [28] 27.2% | [29] 5.52% | [30] 5.3% | [31] 8.53% | [32] 8.44% | [1] 2.79% | [2] 1.94%
inactive: [3] 110% | [4] 101% | [5] 119% | [6] 124% | [7] 113% | [8] 108% | [9] 126% | [10] 121% | [11] 110% | [12] 117% | [13] 122% | [14] 126% | [15] 120% | [16] 116% | [17] 119% | [18] 115% | [19] 133% | [20] 112% | [23] 104%

CCCCCOC(=O)Nc1nc(=O)n([C@@H]2O[C@H](C)[C@@H](O)C2O)cc1F (stereo partly specified)
inactive: [3] 114% | [4] 111% | [5] 115% | [6] 116% | [7] 119% | [8] 120% | [9] 123% | [10] 115% | [11] 111% | [12] 126% | [13] 115% | [14] 123% | [15] 126% | [16] 113% | [17] 115% | [18] 123% | [19] 101% | [20] 111% | [21] 121% | [22] 118% | [23] 106% | [24] 109% | [25] 115% | [26] 123% | [27] 105% | [28] 117% | [29] 113% | [30] 116% | [31] 107% | [32] 114% | [1] 121% | [2] 122%

C[C@H]1C[C@H]2[C@@H]3CCC4=CC(=O)C=C[C@]4(C)[C@@H]3C(=O)C[C@]2(C)[C@]1(O)C(=O)CO
inactive: [3] 114% | [4] 123% | [6] 119% | [7] 118% | [8] 124% | [9] 105% | [10] 116% | [11] 110% | [12] 119% | [14] 119% | [15] 113% | [16] 122% | [17] 103% | [18] 122% | [19] 109% | [20] 122% | [21] 102% | [22] 125% | [23] 111% | [24] 125% | [25] 100% | [26] 126% | [27] 125% | [28] 129% | [29] 108% | [30] 130% | [31] 119% | [32] 148% | [1] 112% | [2] 125%
active: [5] 96.8% | [13] 96.6%

C[C@H](O[C@H]1OCCN(Cc2n[nH]c(=O)[nH]2)[C@H]1c1ccc(F)cc1)c1cc(C(F)(F)F)cc(C(F)(F)F)c1
active: [31] 80.9%
inactive: [3] 106% | [4] 113% | [5] 100% | [6] 105% | [7] 111% | [8] 113% | [9] 109% | [10] 105% | [11] 122% | [12] 123% | [13] 110% | [14] 114% | [15] 108% | [16] 114% | [17] 115% | [18] 112% | [19] 117% | [20] 125% | [21] 117% | [22] 117% | [23] 116% | [24] 130% | [25] 112% | [26] 119% | [27] 120% | [28] 144% | [29] 117% | [30] 113% | [32] 147%

From PubChem BioAssay
